From PubChem BioAssay (NCI)
Several values for one entry are separate records, joined by “and”; a condition that tells them apart may be missing. Equal entries are not always repeated. About 83,000 compounds went through this panel and 20% of them were active in at least one assay; those are over-represented in the sample as a whole.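 How to read the values: 0–100, growth inhibition (40 = 60% inhibited); 0, no net growth; -100 to 0, cell death (-40 = 40% of starting cells died; -100 = all dead).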 Unmarked numbers belong to inactive results. Activity calls are given as the source filed them. The calls were made as follows: active = growth percent below 10; inactive = the rest.

test system: MDA-MB-468 breast; experiment: NCI-60 one-dose screen, 48 h (100 = growth as untreated, 0 = no growth, -100 = all killed); conditions: 10 µM unless noted

Compound | growth
O=C1/C(=C/c2ccc(F)cc2)Cc2ccccc21 | 96%
CC1(C)CC(=O)c2cc3c(N)c(C(=O)Nc4ccc(Cl)cc4)sc3nc2C1 | 110%
C=C1C(=O)O[C@H]2[C@H]1CC/C(COC(=O)CSCC(=O)OC/C1=C/CC[C@@]3(C)O[C@H]3[C@H]3OC(=O)C(=C)[C@@H]3CC1)=C\CC[C@@]1(C)O[C@@H]21 | -1.97% (active)
O=C1C=CC(=O)N1c1cccc(Cl)c1 | 86.7%
COc1ccc2c(c1)C=CC(C#N)N2C(=O)c1ccccc1 (stereo not given) | 13.1%
CCCCCC#CC(=O)O | 108%
Cc1cccc(C(=O)O)n1 | 111%
O=C(C[n+]1cccc(Br)c1)c1ccc2c(c1)CCCC2 | 94%
CCc1cc(O)ccc1Nc1cc(-c2ccc(-n3cccn3)cc2)[nH]n1 | 58.8%
N#Cc1c(NC(=O)c2ccc(F)c(Cl)c2)sc2c1CCC(=O)C2 | -20% (active)
O=C(CC1Sc2ccccc2NC1=O)NNc1cccc(Cl)c1Cl (stereo not given) | 95.2%
C=C1CCC2C3(C)COC(c4ccccc4)OC3CCC2(C)C1/C=C/C1=CCOC1=O (stereo not given) | 29.5%
c1ccc2c(-c3c[nH]c4ccccc34)c3c(cc2c1)[nH]c1ccccc13 | 53.8%
COc1ccc(Cn2cc3c(c2-c2cc(OC)c(OC)c(OC)c2)CCCc2cnoc2-3)cc1 | 48.6%
c1ccc(-c2nc3nonc3nc2-c2ccccc2)cc1 | 38.9%
O=C(Nc1ccc(N2CCNCC2)cc1)c1[nH]ncc1Nc1cc(Oc2ccccc2)ncn1 | 34.6%
CCCCOC(=O)c1cccc([N+](=O)[O-])c1 | 101%
C=C[C@@H]1C[C@@H]2Cc3c(C)cc(C)cc3N1O2 | 97.9%
CCCCCCCCn1ccc2cc(NC(=O)Cn3cc(CN4CCC(C)CC4)nn3)ccc21 | -52.9% (active)
C#C[C@]1(O)CC[C@H]2[C@@H]3CC=C4c5nc(Nc6ccccn6)sc5CC[C@]4(C)[C@H]3CC[C@@]21C | 14.2%

Compound | growth
COc1ccc(-c2n[nH]nc2-c2cc3ccccc3s2)cc1O | 40.8%
Cc1ccc(C2=NN(c3ccc(S(=O)(=O)NC(=O)NCc4ccccc4)cc3)C(c3ccc(N(C)C)cc3)C2)c(C)c1 (stereo not given) | 49.4%
COc1ccc(/C=C2\COc3ccc(-c4ccccc4)cc3C2=O)c(OC)c1 | 57%
COc1cc(NC(=O)c2cc3ccccc3cc2O)c(OC)cc1Cl | -5.6% (active)
Nc1c(Br)cc(Br)cc1-c1n[nH]c(=O)[nH]c1=O | 104%
Cc1nc(Nc2ccccn2)sc1C(=O)/C=C/c1ccc(Br)cc1 | 27.3%
COc1cc(C(=O)n2nc(NCCCc3ccccc3)c3cc(N)ccc32)cc(OC)c1OC | 91.4%
COc1ccc(OC)c(Nc2nc3nonc3nc2Nc2cccc(Br)c2)c1 | 0.0908% (active)
CCCCC1CCCCN1C(=O)OCC (stereo not given) | 114%
CC(=O)c1nn(-c2ccccc2)/c(=N/N=Cc2cn(-c3ccccc3)nc2-c2cc3ccccc3oc2=O)s1 | 103%
CC(C)(C)c1ccc(/C=C/C(=O)Nc2ccc(O)cc2)cc1 | 92.2%
O=C(c1ccc(O)cc1)[C@@H]1[C@@H]2CCCN2[C@@]2(C(=O)N(C(=O)c3ccc(F)cc3)c3ccccc32)[C@H]1c1ccc(F)cc1 | 92.4%
COc1cc(/C=C2\C=C(c3ccccc3)N(CCc3ccccc3)C2=O)cc(OC)c1OC | 89.2%
O=C1c2ccccc2OC=C(c2ccccc2)N1CCCCNc1ccc(S(=O)(=O)Nc2ncccn2)cc1 | 103%
O=C(O)CN(CCN(CC(=O)O)CC(=O)O)CCN(CC(=O)O)CC(=O)O | 22% and 94.6% and 89.3%
COc1cc2nc(-c3ccc(C#N)cc3)[nH]c(=O)c2cc1OC | 113%
O=C1C(Nc2ccc(Cl)cc2)=C(I)C(=O)c2ncccc21 | -72.3% (active)
CSC(SC)=C(C#N)c1nc2ccccc2s1 | 43.8%
COc1ccc(C(=O)/C=C/c2cn(Cc3ccc(Cl)cc3)c3ccccc23)cc1 | -28.2% (active)
O=C(Nc1ccc(-n2cc(-c3ccncc3)c(-c3ccc(Cl)c(O)c3)n2)cc1)c1cc(C(F)(F)F)cc(C(F)(F)F)c1 | 71.9%
